Test results published in PubChem BioAssay AID626 (Vanderbilt High Throughput Screening Facility, 2007).
The campaign covered roughly 64,000 compounds. About 1,900 (3%) were called active. This is one part of a sample in which actives are shown more often than they occur. A number with no mark means an inactive call.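 The calls were made as follows: active = fluorescence rise, raw or as B-score row- and column-corrected plate score, outside the 99.7% band of its plate's samples, either direction; inactive = the rest.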

The compounds below were run on Muscarinic acetylcholine receptor M1 (assay: M1 muscarinic receptor agonists, primary screen, CHO-M1 cells, Fluo-4 calcium, agonist mode (AID 626)). Conditions: Fluo-4 calcium fluorescence, at 10 µM, stronger effect = higher value.

Compound | B-score
CCC1(C)Cc2c(sc3nc4n(c(=O)c23)CCCS4)CO1 (stereo not drawn) | -0.146
CCOc1ccc2[nH]c(=O)c(CN(Cc3nnnn3CCc3ccccc3)CC3CCCO3)cc2c1 (stereo not drawn) | 1.96
O=C(Nc1ccccc1)c1cccnc1Nc1ccccc1 | 1.29
N/C(=N\c1nc2ccccc2o1)NC(=O)C(Cc1ccccc1)N1C(=O)c2ccccc2C1=O (stereo not drawn) | 2.31
O=C(NC1CC2CCCC(C1)N2C(=O)N1CCCCC1)C1CCCCC1 (stereo not drawn) | 0.398
CCOc1ccc(C2C(C(=O)O)c3ccccc3C(=O)N2CCN2CCOCC2)cc1 (stereo not drawn) | 0.0396
COc1ccccc1NC(=O)C1=C(C)NC2=C(C(=O)CCC2)C1c1ccc(C)o1 (stereo not drawn) | -0.692
CSCCC(NC(=O)c1ccc(=O)n(C)n1)c1nc2ccccc2[nH]1 (stereo not drawn) | -1.57
COc1ccc(CCNc2ncnc3nc[nH]c23)cc1OC | -0.961
CCOC(=O)c1cc(-c2ccc(Cl)s2)nc2c1c(C)nn2C | 0.0112
CC(C)C1Cc2c(sc3c2c(=O)n(-c2ccccc2)c2nncn32)CO1 (stereo not drawn) | -0.132
O=C(O)c1ccc(COc2c(F)c(F)cc(F)c2F)o1 | 0.494
CCC(Oc1ccccc1)C(=O)NCc1cccnc1 (stereo not drawn) | -0.899
CCN(CC)c1ccc2oc(=O)c(C)nc2c1 | 19.1 (active)
Cc1ccc(N2CCN(S(=O)(=O)c3ccc(F)cc3)CC2)c(C)c1 | 1.76
COc1ccccc1CNC(=O)CCCNS(=O)(=O)c1cccc2nsnc12 | -0.144
Cc1nc2c(c(=O)n1Cc1ccco1)c1nc3ccccc3nc1n2Cc1ccccc1 | -1.33
N#CCCN1CCN(S(=O)(=O)c2ccc(S(=O)(=O)N3CCCC3)cc2)CC1 | 0.0676
C(=N\n1cnnc1)/c1cccnc1 | 7.81 (active)

Compound | B-score
O=C(NCc1ccccn1)c1cc2ccccc2oc1=O | -0.243
COC(=O)c1ccc(NC(=O)c2ccco2)cc1 | -0.218
O=C(Nc1nc(-c2ccncc2)cs1)C1COc2ccccc2O1 (stereo not drawn) | -1.04
CN1CCN(S(=O)(=O)c2ccc(NC(=O)c3ccco3)cc2)CC1 | 0.741
Cc1ccc(C)n1C(Cc1ccccc1)C(=O)O (stereo not drawn) | -0.967
CC1Cc2ccccc2N1C(=O)CSc1nc2ccccc2o1 (stereo not drawn) | 0.106
Cc1ccccc1Nc1nnc(C)c(=O)[nH]1 | -0.209
N#CCCN1CCN(S(=O)(=O)c2ccc(S(=O)(=O)NC3CC3)cc2)CC1 | 0.386
CC1=NC2(CCCc3c2no[n+]3[O-])N(O)C1(C)C (stereo not drawn) | -0.303
CCOc1cc(C(=S)N2CCOCC2)ccc1O | 0.0946
Cc1nc2ccccc2c2oc(C(=O)NCCCN3CCC(C)CC3)cc12 | 0.3
COc1cc(-c2nc(-c3ccncc3)no2)cc(OC)c1OC | -0.116
CC(=O)Nc1ccc(S(=O)(=O)N2CCN(CCCOc3cc(C)ccc3C)CC2)cc1 | -0.692
CCOc1ccc2[nH]c(=O)c(CN(Cc3nnnn3Cc3ccccc3)CC3CCCO3)cc2c1 (stereo not drawn) | 3.01 (active)
O=C(NCCc1ccc2c(c1)OCCO2)c1cc2ccccc2o1 | 5.92 (active)
N#CC1=C(N)C(C#N)(C#N)[C@H](c2ccsc2)[C@H]2COCC=C12 | 3.35 (active)
CCOC(=O)c1ccccc1NC(=O)CC1Nc2ccccc2NC1=O (stereo not drawn) | 14.3 (active)
COc1ccc(N(C(=O)c2cccnc2)S(=O)(=O)c2ccc3c(c2)n(C)c(=O)n3C)cc1 | 3.89 (active)
O=C(Nc1ccc(Cl)cc1)c1ccsn1 | -0.00233
